Source: PubChem BioAssay
HSF1 inh – HSF1 inhibition; NIH3T3-HGL HSE-luciferase, MG132-induced, luminescence 8 h; hits give low values; activity change, negative = inhibition, % at 7.5 µM (by protocol); actives 0.77% (n = 300,000);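 active = more than half of replicate wells show activity change below -50%, luminescence cut by over half; inconclusive = some wells, but at most half, below -50%; inactive = no replicate well below -50%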;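 also: luciferase reports HSF-1 transcriptional activity via heat shock element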
MITF TRPM1 HTS – MITF TRPM1 promoter activation in melanoma cells | SK-MEL-5 TRPM1-promoter luciferase, 24 h; % of positive control, neutral wells = 0 | activation, % at 12.5 µM | actives 0.75% (n = 300,000) | AID 588334;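 active = mean activation of at least 80% with every replicate also reaching 80%; inconclusive = mean reaches 80% but some replicate falls short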
esBAF inh – blocks esBAF chromatin remodeling in mouse ES cells; Bmi1-luciferase knock-in reporter, 24 h; 100% = twice the neutral-well signal; reporter increase, % at 12.5 µM; actives 2% (n = 350,000); AID 602393; in the data active = activation above about 40%; inconclusive = no clear call, values can overlap the other calls;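 also: a rise in the Bmi1 reporter signal indicates esBAF inhibition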
Wnt bcat act – activators of Wnt/beta-catenin signaling. activation, % at 9.35 µM. AID 743398. actives 1.2% (n = 300,000). Wnt/beta-catenin reporter cell assay, activator, plate reader; in the data active = activation above about 30%, passing the limit was not always enough; inconclusive = no clear call, values can overlap the other calls
HSF1 activator – increases HSF-1 driven luciferase reporter signal; activation, % at 9 µM; actives 1.7% (n = 300,000); NIH3T3-HGL HSF-1 luciferase reporter, MG132, 8 h; 100% = twice DMSO control signal; AID 504408;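 active = mean replicate activation of at least 50% with a set share of replicates each reaching 50%; inconclusive = only one of those two conditions met; inactive = mean below 50% and too few replicates reaching it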
Numbers stand for hits; – = inactive; ? = inconclusive; · = not tested or not shown. Hits are enriched below; roughly 3.9% of the tested compounds scored in any of these assays.

SMILES	HSF1 inh	MITF TRPM1 HTS	esBAF inh	Wnt bcat act	HSF1 activator
c1c2c(cc3sc(N4CCCCC4)nc13)OCO2	–	–	·	54	–
O=c1c(-c2ccc(F)cc2)coc2c3c(ccc12)OCCO3	·	133	52	–	·
COc1ccc2cc3c(N)nn(C(=O)Cc4c[nH]c5ccccc45)c3nc2c1	-54	–	·	–	–
COc1ccc(N=Nc2cc(OC)c(N)cc2OC)cc1	·	–	51	–	·
O=C(N/N=C/c1ccc(N2CCOCC2)cc1)c1cccs1	–	–	–	56	–
CC1CCN(CCCNC(=O)COc2cc(=O)n(C)c3ccccc23)CC1	–	·	–	·	56.9
Cc1ccc(-n2nc3c(=O)n(CCCC(=O)N4CCC(C(N)=O)CC4)nc(C)c3c2C)cc1	-52	–	–	–	–
COc1ccccc1C(=O)NCCC(=O)NNC(=O)Cn1ccc(C(F)(F)F)n1	-77	–	–	–	–
CCCCCCC(=O)c1c(C)[nH]c(C(=O)OCC)c1C	–	·	55	·	53
COc1ccc(-c2csc(Nc3cc(C)ccn3)n2)cc1OC	–	–	43	–	–
O=C(OCC(=O)N1CCc2ccccc2C1)c1c(F)cccc1Cl	·	114.8	–	54.9	·
CCC(=O)N1C[C@@H](C)[C@H](OC)CN(C)C(=O)c2cc(NC(=O)Nc3ccccc3)ccc2OC[C@H]1C	·	·	–	·	·
O=C(Nc1nc(-c2ccccn2)cs1)c1ccc(Cl)s1	–	–	–	–	223
COC(=O)C[C@@H]1C[C@H]2c3cc(NC(=O)C4CCC4)ccc3O[C@H]2[C@H](CO)O1	·	·	–	·	·
COc1ccccc1-c1cnc2c(c1)C(=O)N([C@@H](C)CO)C[C@@H](C)[C@H](CN(C)C(=O)c1ccccc1)O2	·	·	–	·	·
Cc1cc(Br)c2[nH]cc(CCNC(=O)c3ccco3)c2c1	-69	–	–	–	–
O=C(N/N=C/c1ccc(-c2cccc([N+](=O)[O-])c2)o1)c1ccc([N+](=O)[O-])cc1	–	–	·	–	–
O=C(Nc1ccc(F)c(Cl)c1)c1csc(COCCO)n1	·	·	51	–	·
CCOC(=O)CSc1nc2ccccc2c(=O)n1Cc1ccco1	–	–	–	–	–
O=c1nc(/C=C/c2cccn2-c2ccc([N+](=O)[O-])cc2)cc(C(F)(F)F)[nH]1	–	–	·	–	–
COc1ccccc1-c1ccc2c(c1)[C@@H]1[C@@H](CCN1C(=O)C1CC1)[C@H](CO)N2	·	·	–	·	·
C[C@H](CO)N1C[C@H](C)[C@@H](CN(C)C(=O)Nc2ccc(F)cc2)OCCCC[C@H](C)Oc2ccc(NC(=O)C3CCCCC3)cc2C1=O	·	·	–	·	·
O=C(c1cccs1)n1nc(-c2ccc(Cl)cc2)nc1NCc1ccco1	–	·	·	52	–
O=C(Nc1ccc(Br)cn1)c1ccc(Cl)s1	–	–	60	35	?
Cc1noc(C(=O)Nc2cc(Cl)ccc2O)c1Cl	–	–	–	–	–
SMILES	HSF1 inh	MITF TRPM1 HTS	esBAF inh	Wnt bcat act	HSF1 activator
O=C(Nc1cccc(S(=O)(=O)N2CCCCC2)c1)c1ccccn1	–	–	–	–	–
Cc1nc(-c2ccccc2)nc2[nH]c(=O)n(-c3ccccc3)c(=O)c12	–	·	43	?	–
CC1CCN(S(=O)(=O)c2ccc3c(c2)C(=NO)c2cc(S(=O)(=O)N4CCC(C)CC4)ccc2-3)CC1	·	–	–	·	·
COc1ccc(CCNC(=O)c2nnn(-c3ccc4c(c3)OCCO4)c2N)cc1OC	-76.1	·	–	·	–
COc1ccc(-c2nn(-c3ccccc3)cc2/C=C(\CC(=O)O)c2nc3ccccc3s2)cc1OC	-70	–	40	–	–
Cc1ccc(/C=C/C(O)=C2/C(=O)N(C)C3(C)CC2c2ccccc2O3)cc1 (centres undefined)	–	–	–	–	–
Cc1cc(/C=N/NC(=O)c2ccncc2)c(C)n1-c1ccccc1	–	–	·	–	–
CCOC(=O)CCNC(=O)N1CCCC(C(=O)c2cccc(Cl)c2)C1 (centres undefined)	–	–	–	·	–
N/C(=N\OC(=O)c1ccc(Br)cc1)c1ccncc1	–	98	?	–	–
CNC[C@H]1OCCCC[C@H](C)Oc2ccc(NS(=O)(=O)c3ccc(F)cc3)cc2C(=O)N([C@@H](C)CO)C[C@@H]1C	·	·	–	·	·
Nc1c(C(=O)N2CCCCC2)sc(=S)n1-c1ccccc1	·	–	–	·	·
